Reference: PubChem BioAssay
Active and inactive are the calls of the source.

How the values were obtained:
[1] = compound effects on differentiated 3T3-L1 adipocyte viability – cell-based, 3T3-L1 adipocytes, calcein-AM fluorescence, 48 h, basal, profiling panel (AID 1163); conditions: 3T3-L1 adipocytes viability, higher = more signal
[2] = compound effects on hepatocellular carcinoma cell viability – HepG2, calcein-AM fluorescence, 48 h, basal, profiling panel (AID 1164); conditions: higher = more signal
[3] = compound effects on multiple myeloma cell viability – MM1S, calcein-AM fluorescence, 48 h, basal, profiling panel (AID 1165); conditions: higher = more signal
[4] = calcein-AM signal in unstimulated myeloma cells – cell-based, calcein-AM fluorescence, 48 h, PK04 Diversity Set, profiling panel (AID 1166); conditions: RPMI8226 myeloma viability, higher = more signal;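 note: cells grown under basal conditions without added stimulus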
[5] = JC-1 mitochondrial signal, unstimulated HepG2 cells – cell-based, JC-1 fluorescence, 24 h, 100 nL compound, profiling panel (AID 1167); conditions: HepG2 mitochondrial potential, higher = more signal
[6] = JC-1 mitochondrial signal, unstimulated adipocytes – cell-based, JC-1 fluorescence, 3T3-L1 adipocytes, 24 h, 100 nL compound, profiling panel (AID 1168); conditions: JC-1 mitochondrial fluorescence, higher = more signal, called active from +8 up or from −8 down
[7] = JC-1 mitochondrial signal, unstimulated myeloma cells – cell-based, JC-1 fluorescence, RPMI8226, 24 h, 100 nL compound, profiling panel (AID 1169); conditions: JC-1 mitochondrial potential fluorescence, higher = more signal
[8] = JC-1 mitochondrial signal, unstimulated MM1S myeloma – cell-based, JC-1 fluorescence, 24 h, 100 nL compound, profiling panel (AID 1170); conditions: MM1S mitochondrial potential, higher = more signal
[9] = resazurin metabolic signal in A549 cells – cell-based, resazurin fluorescence, 24 h, PK04 Diversity Set, profiling panel (AID 1171); conditions: A549 viability, higher = more signal, called active from +8 up or from −8 down
[10] = resazurin metabolic signal in HepG2 cells – cell-based, resazurin fluorescence, 24 h, PK04 Diversity Set, profiling panel (AID 1172); conditions: HepG2 viability, higher = more signal
[11] = budding yeast growth changes without added modifier – OD600, strain BY4716, 24 h, basal condition, primary screen (AID 1173); conditions: S. cerevisiae BY4716 growth, OD600, 24 h; higher = more signal, called active from +8 up or from −8 down
[12] = viability profiling in MM1S myeloma cells – cell-based, resazurin fluorescence, basal, 24 h, PK04 Diversity Set, profiling panel (AID 1174); conditions: higher = more signal, called active from +8 up or from −8 down
[13] = target: Dihydroorotate dehydrogenase (quinone), mitochondrial (Plasmodium falciparum (isolate 3D7)) (UniProt Q08210); test: inhibition of P. falciparum DHODH – biochemical, C-terminal His tag, absorbance 600 nm, primary screen (AID 1175); conditions: PfDHODH enzyme, DCIP absorbance 600 nm; higher = more signal, called active from +8 up or from −8 down;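 note: recombinant parasite enzyme with a five histidine tag at its C terminus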
[14] = growth modulation of vineyard yeast isolate – strain RM11-1a, OD600, basal, 24 h, primary screen (AID 1177);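 note: cultures grown under basal conditions with no added stressor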; conditions: S. cerevisiae RM11-1a growth, OD600, 24 h; higher = more signal, called active from +8 up or from −8 down
[15] = growth of efflux-deficient E. coli DRC39 – strain DRC39, OD650, 24 h, E. coli filamentation inducers, primary screen (AID 1178);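 note: growth measured as culture turbidity by optical density at 650 nm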; conditions: E. coli DRC39 acrAB, higher = more signal, called active from +8 up or from −8 down
[16] = growth of efflux-deficient E. coli DRC39 – strain DRC39, OD650, 48 h, E. coli filamentation inducers, primary screen (AID 1179);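 note: screen aims at cell division blockers that make cells filament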; conditions: E. coli DRC39 delta-acrAB growth, higher = more signal, called active from +8 up or from −8 down
[17] = viability profiling in RPMI8226 myeloma cells – cell-based, resazurin fluorescence, basal, 24 h, PK04 Diversity Set, profiling panel (AID 1180); conditions: higher = more signal;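 note: RPMI8826 multiple myeloma cell line at 5000 cells per well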
[18] = target: E3 ubiquitin-protein ligase XIAP (Homo sapiens) (UniProt P98170); test: small molecules binding XIAP protein – biophysical, small-molecule microarray, fluorescence 635 nm, primary screen (AID 1181); conditions: higher = more signal;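 note: score merges 667 nm emission and signal to noise over triplicate slides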
[19] = system: XIP peptide (Xip251-270) binding; test: XIP fragment 251-270 binding compounds – biochemical, small-molecule microarray, fluorescence 635/667 nm, 0.1 µg/mL protein, primary screen (AID 1182); conditions: fluorescent protein binding, 635 nm, higher = more signal, called active from +8 up or from −8 down
[20] = system: XIP peptide (Xip251-270); test: compounds binding XIP fragment 251-270 – biochemical, small-molecule microarray, fluorescence 635/667 nm, 0.5 µg/mL protein, primary screen (AID 1183); conditions: fluorescence 635 nm, higher = more signal

Dihydroorotate dehydrogenase (quinone), mitochondrial (Plasmodium falciparum (isolate 3D7)), sequence (Q08210 whole entry, looked up): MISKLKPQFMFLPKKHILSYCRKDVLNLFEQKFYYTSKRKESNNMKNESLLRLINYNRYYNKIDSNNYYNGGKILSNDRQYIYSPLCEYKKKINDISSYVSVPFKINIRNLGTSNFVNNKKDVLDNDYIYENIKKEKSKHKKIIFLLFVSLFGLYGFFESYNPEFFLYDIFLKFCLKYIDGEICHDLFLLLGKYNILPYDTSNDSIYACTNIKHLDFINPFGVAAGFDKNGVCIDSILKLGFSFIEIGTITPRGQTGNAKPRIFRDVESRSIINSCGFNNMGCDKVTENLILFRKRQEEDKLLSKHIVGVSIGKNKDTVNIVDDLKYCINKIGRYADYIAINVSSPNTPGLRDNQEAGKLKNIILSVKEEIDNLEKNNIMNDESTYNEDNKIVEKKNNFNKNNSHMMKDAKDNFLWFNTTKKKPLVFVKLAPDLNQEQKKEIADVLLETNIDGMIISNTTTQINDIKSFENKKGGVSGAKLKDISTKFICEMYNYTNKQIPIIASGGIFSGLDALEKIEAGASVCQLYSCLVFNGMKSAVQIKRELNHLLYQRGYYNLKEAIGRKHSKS
E3 ubiquitin-protein ligase XIAP (Homo sapiens), sequence (P98170 whole entry, looked up, the tested form may be a part): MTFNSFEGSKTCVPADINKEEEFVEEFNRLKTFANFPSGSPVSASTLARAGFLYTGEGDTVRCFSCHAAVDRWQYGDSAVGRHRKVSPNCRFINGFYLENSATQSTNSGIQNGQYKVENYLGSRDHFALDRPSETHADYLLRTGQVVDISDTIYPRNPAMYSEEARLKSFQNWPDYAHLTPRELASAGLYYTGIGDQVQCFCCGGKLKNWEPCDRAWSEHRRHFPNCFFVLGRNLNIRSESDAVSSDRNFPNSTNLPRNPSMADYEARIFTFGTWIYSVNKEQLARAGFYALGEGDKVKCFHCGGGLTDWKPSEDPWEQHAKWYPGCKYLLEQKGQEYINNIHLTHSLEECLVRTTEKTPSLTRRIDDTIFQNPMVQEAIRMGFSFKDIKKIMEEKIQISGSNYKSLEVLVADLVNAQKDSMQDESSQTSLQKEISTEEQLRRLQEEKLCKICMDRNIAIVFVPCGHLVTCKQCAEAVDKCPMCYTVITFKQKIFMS

Structure (SMILES)	z-score [1]	z-score [2]	z-score [3]	z-score [4]	z-score [5]	z-score [6]	z-score [7]	z-score [8]	z-score [9]	z-score [10]	z-score [11]	z-score [12]	composite z-score [13]	z-score [14]	z-score [15]	z-score [16]	z-score [17]	composite z-score [18]	composite z-score [19]	composite z-score [20]
CC(C)(C)OC(=O)CC[C@@]12N=C(c3ccc(OCCCO)cc3)O[C@@H]1c1ccccc1N(Cc1ccccc1)C2=O	1.87	-0.186	-1.9	-3.34	0.624	1.69 (inactive)	-0.778	1.44	0.345 (inactive)	0.375	-0.075 (inactive)	-0.0313 (inactive)	0.463 (inactive)	1.17 (inactive)	1.59 (inactive)	0.358 (inactive)	0.574	-0.635	1.63 (inactive)	0.693
CC(C)C(=C=CC[C@H](O)c1ccc(OCCO)cc1)C[C@H](O)COCc1ccccc1	0.475	-0.822	-3.38	-3.77	0.296	0.371 (inactive)	-0.625	-1.36	0.515 (inactive)	0.657	-3.15 (inactive)	-1.83 (inactive)	-1.09 (inactive)	1.04 (inactive)	1.35 (inactive)	0.883 (inactive)	-0.0676	-0.0233	0.941 (inactive)	0.0727
C=C(COC)C(=O)CC[C@H](OC(=O)c1cccnc1)c1cccc(OCCO)c1	1.13	-1.38	-3.32	-0.941	0.872	0.984 (inactive)	-0.169	-0.615	0.633 (inactive)	0.282	-0.221 (inactive)	0.839 (inactive)	-0.236 (inactive)	1.61 (inactive)	1.09 (inactive)	0.757 (inactive)	-0.581	0.0792	0.804 (inactive)	-0.661
C=CCNC(=O)[C@@H]1[C@H]2C(=O)O[C@H](c3ccccc3)[C@H](c3ccccc3)N2[C@H](c2ccc(O)cc2)[C@@]12C(=O)Nc1ccc(C#Cc3ccc(OC)cc3)cc12	1.12	-2.27	-2.63	-4.22	-2.39	2.94 (inactive)	-1.16	-0.975	-1.58 (inactive)	-0.322	-0.267 (inactive)	-1.64 (inactive)	-1.35 (inactive)	-0.411 (inactive)	-0.071 (inactive)	0.773 (inactive)	-3.89	-0.0932	0.507 (inactive)	0.543
O=C1N(CCS(=O)(=O)c2ccccc2)Cc2ccccc2[C@@H]2OC(c3ccc(OCCCO)cc3)=N[C@]12Cc1ccccc1	2.11	0.288	-0.0623	-0.222	0.194	0.401 (inactive)	-1.11	-0.693	-0.77 (inactive)	0.309	1.72 (inactive)	-0.739 (inactive)	0.913 (inactive)	4.1 (inactive)	2.25 (inactive)	1.05 (inactive)	-0.384	-0.121	1.73 (inactive)	0.927
C=CCN1C(=O)[C@@]2(O[C@@H](CCn3cc(CCO)nn3)[C@H]([Si](C)(C)c3ccc(OC)cc3)[C@H]2C)c2cc(N3C(=O)c4cccc5cccc3c45)ccc21	0.0493	-4.79	-2.73	-4.46	-2.84	1.32 (inactive)	-1.15	-2.09	-5.51 (inactive)	-6.41	-1.2 (inactive)	-9.06 (active)	-0.0753 (inactive)	1.19 (inactive)	2.37 (inactive)	2.05 (inactive)	-6.23	0.137	0.254 (inactive)	0.339
CCCCCN1CC=CC23O[C@@H]4/C=C\CCC(C)OC(=O)C4[C@H]2C(=O)N(CCO)[C@@H]3C1=O (stereo not given in full)	2.4	0.277	2.91	-0.245	0.419	1.74 (inactive)	0.791	1.17	0.095 (inactive)	0.355	-0.734 (inactive)	1.32 (inactive)	0.0255 (inactive)	0.121 (inactive)	1.34 (inactive)	1.11 (inactive)	1.22	0.272	0.642 (inactive)	-0.927
[N-]=[N+]=NCc1ccccc1C[C@@]1(C(=O)NCc2ccccc2)N=C(c2ccc(OCCCO)cc2)O[C@@H]1c1ccccc1	0.904	-1.34	-2.85	-3.02	0.634	0.187 (inactive)	-0.876	-0.758	0.507 (inactive)	1.72	1.47 (inactive)	-0.544 (inactive)	-0.112 (inactive)	0.971 (inactive)	1.61 (inactive)	0.407 (inactive)	-0.732	-0.0172	0.746 (inactive)	-0.409
CC(=O)NCCCC[C@@H]1NC(=O)[C@@H]2C[C@H](C(=O)O)[C@H](c3cccc(OCCO)c3)N2C1=O	0.75	-0.988	-1.8	0.267	1.31	0.317 (inactive)	0.501	0.483	0.537 (inactive)	0.377	0.178 (inactive)	0.636 (inactive)	-0.252 (inactive)	1.2 (inactive)	0.504 (inactive)	0.167 (inactive)	0.873	-0.363	1.41 (inactive)	1
C=CCC1(CC=C)C[C@H]2CO[C@H](c3ccc(OC)cc3)N2C1=O	0.683	-0.88	0.347	0.0778	0.872	0.773 (inactive)	-0.245	0.278	0.771 (inactive)	1.01	-4.05 (inactive)	-1.19 (inactive)	0.621 (inactive)	-0.169 (inactive)	1.51 (inactive)	1.03 (inactive)	0.765	-0.323	0.842 (inactive)	0.739
O=C1c2ccccc2[C@@]2(Cc3ccccc3N(CC(F)(F)F)C2=O)[C@H](c2ccc(CO)cc2)N1Cc1ccccc1C(F)(F)F	0.559	-0.167	0.733	-1.08	0.288	1.05 (inactive)	0.753	0.197	-0.203 (inactive)	0.528	-0.829 (inactive)	1.02 (inactive)	-3.56 (inactive)	-0.49 (inactive)	-0.136 (inactive)	-0.344 (inactive)	1.05	-0.0446	-0.765 (inactive)	-1.23
COc1ccc(/C=C/C(=O)c2cccc(OCC(=O)OC(C)(C)C)c2)cc1	0.934	0.158	-2.97	-2.67	0.528	0.342 (inactive)	-0.702	0.656	1.26 (inactive)	0.163	-1.39 (inactive)	1.11 (inactive)	0.131 (inactive)	-0.428 (inactive)	0.4 (inactive)	0.0785 (inactive)	1.76	0.0374	0.401 (inactive)	0.247
CC(C)C(CO)N1C(=O)[C@@H]2C3C(=O)OCCC/C=C\[C@H]3OC23C=CCN(C(C)C)C(=O)[C@@H]13 (stereo not given in full)	0.492	-0.345	0.239	-0.0156	0.271	-0.0599 (inactive)	-0.524	1.05	0.735 (inactive)	0.997	-0.953 (inactive)	0.814 (inactive)	-0.848 (inactive)	-1.36 (inactive)	1.66 (inactive)	1.26 (inactive)	1.53	-0.269	0.528 (inactive)	-0.501
O=C1O[C@H](c2ccccc2)[C@H](c2ccccc2)N2[C@H]1[C@@H](C(=O)NC[C@H](O)c1ccccc1)[C@]1(C(=O)Nc3ccc(C#CC4(O)CCCCCC4)cc31)[C@H]2c1ccc(O)cc1	1.43	-0.641	-0.804	-1.62	-1.71	-0.947 (inactive)	-0.672	-0.566	0.814 (inactive)	0.82	-1.55 (inactive)	0.557 (inactive)	-0.154 (inactive)	-0.49 (inactive)	0.487 (inactive)	0.972 (inactive)	0.327	-0.141	1.05 (inactive)	0.444
C=CC[C@@]1(C(=O)NCc2ccccc2)N=C(c2ccc(OCCCO)cc2)O[C@@H]1c1ccccc1	0.791	-1.01	-2.93	-4.46	0.0411	1.84 (inactive)	-1.23	0.199	0.0074 (inactive)	0.547	-2.16 (inactive)	-0.47 (inactive)	-0.904 (inactive)	-1.23 (inactive)	0.254 (inactive)	-0.124 (inactive)	-1.48	1.49	0.624 (inactive)	0.784
COc1ccc(C#Cc2ccc3c(c2)[C@]2(C(=O)N3)[C@H](c3ccc(O)cc3)N3[C@H](c4ccccc4)[C@H](c4ccccc4)OC(=O)[C@H]3[C@@H]2C(N)=O)cc1	1.39	-4.79	-3.41	-4.61	-2.81	-0.0696 (inactive)	-1.32	-1.66	-1.62 (inactive)	-0.424	-0.379 (inactive)	-6.51 (inactive)	0.255 (inactive)	1.47 (inactive)	0.277 (inactive)	0.464 (inactive)	-6.8	0.237	0.0982 (inactive)	0.542
COCCOC(=O)N1C(=O)[C@@]2(c3cc(C#CCCO)ccc31)[C@H](c1ccccc1OCCO)N1[C@H](c3ccccc3)[C@H](c3ccccc3)OC(=O)[C@H]1[C@@H]2C(=O)NC[C@H](O)c1ccccc1	0.915	-0.527	-0.377	-1.11	0.278	1.96 (inactive)	-0.73	-1.3	1.56 (inactive)	1.43	-0.769 (inactive)	0.716 (inactive)	-0.375 (inactive)	-0.404 (inactive)	2.24 (inactive)	2.23 (inactive)	0.433	-0.0446	0.533 (inactive)	0.705
COCCOC(=O)N1C(=O)[C@@]2(c3cc(C#CC4(O)CCCCCC4)ccc31)[C@H](c1ccccc1OCCO)N1[C@H](c3ccccc3)[C@H](c3ccccc3)OC(=O)[C@H]1[C@@H]2C(=O)Nc1nc2ccccc2s1	1.65	-0.133	-2.71	-4.28	-2.52	1.52 (inactive)	-1.14	-0.807	0.611 (inactive)	0.189	1.15 (inactive)	-0.326 (inactive)	0.764 (inactive)	2.77 (inactive)	-0.0438 (inactive)	0.61 (inactive)	-0.346	-0.0765	1.65 (inactive)	0.649
